Screening data deposited in PubChem BioAssay by Sanford-Burnham Center for Chemical Genomics.
An excerpt weighted towards active compounds, which were near 31% of everything screened.
PLAP act: PLAP enzyme activators, biochemical, luminescence, HTS; activation fold at 20 µM; purified PLAP enzyme, luminescent substrate read-out; stronger effect = higher value; Alkaline phosphatase, placental type (Homo sapiens), P05187; actives 1.2% (n = 96,000); in the data active = activation fold above about 2
CYP2C9 inhib: blockers of cytochrome P450 2C9 activity – biochemical, luminescence, ADME assay, primary screen; CYP2C9 Supersomes, luciferin-H conversion; inhibition, % at 5 µM; actives 20% (n = 96,000); P11712;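 active = blocking of liver enzyme CYP2C9 beyond about 50% at 5 µM, limit read from the data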
Target sequence (P11712 whole entry, looked up): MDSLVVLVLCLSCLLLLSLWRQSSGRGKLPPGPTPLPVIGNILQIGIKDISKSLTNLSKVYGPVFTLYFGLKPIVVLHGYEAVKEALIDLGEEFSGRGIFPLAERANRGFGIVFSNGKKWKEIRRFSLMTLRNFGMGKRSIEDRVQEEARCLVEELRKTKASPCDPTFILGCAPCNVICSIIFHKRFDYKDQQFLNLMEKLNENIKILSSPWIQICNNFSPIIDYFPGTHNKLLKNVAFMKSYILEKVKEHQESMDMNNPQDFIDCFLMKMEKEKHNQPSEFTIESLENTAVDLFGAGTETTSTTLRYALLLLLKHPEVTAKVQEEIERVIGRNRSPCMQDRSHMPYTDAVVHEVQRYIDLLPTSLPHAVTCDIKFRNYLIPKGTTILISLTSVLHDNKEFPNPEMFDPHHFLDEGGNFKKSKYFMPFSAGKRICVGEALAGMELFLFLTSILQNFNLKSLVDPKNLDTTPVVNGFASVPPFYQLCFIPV
CYP2C19 activ: human CYP2C19 activators, primary screen, biochemical, luminescence | Cytochrome P450 2C19 (Homo sapiens), P33261 | recombinant CYP2C19, luciferin-H EGE luminescence; stronger effect = higher value; 0 = fully inhibited enzyme, 1 = untreated enzyme | activation factor at 5 µM | AID 1025, 2008 | 96,000 tested, under 10 active;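 active = activation factor of at least 2 at 5 µM in the primary screen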;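 note: 0 = wells with 2.5 mM tranylcypromine and 1 = vehicle-only wells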
CYP2C19 inhib: blockers of cytochrome P450 2C19 activity – biochemical, luminescence, ADME assay, primary screen; CYP2C19 Supersomes, luciferin-H EGE luminescence, 30 min; P33261; actives 21% (n = 96,000); inhibition, % at 5 µM; AID 778, 2007;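 active = CYP2C19 inhibition above a set limit at 5 µM in the primary screen, cut at about 50% in these data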;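 note: plate controls were negative control wells for no effect and 2.5 mM tranylcypromine positive control for full effect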
CYP2C9 act: human CYP2C9 activators, primary screen, biochemical, luminescence; Cytochrome P450 2C9 (Homo sapiens), P11712; recombinant CYP2C9, luciferin-H conversion; stronger effect = higher value; factor 1 = untreated enzyme, 0 = blocked; activation factor at 5 µM; actives 1.4% (n = 96,000); AID 1024, 2008;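 active = activation factor of 2 or more for CYP2C9 at a 5 µM dose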;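 note: 0 = sulfaphenazole-blocked wells and 1 = vehicle-only wells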
An asterisk follows results filed as active.

SMILES | PLAP act | CYP2C9 inhib | CYP2C19 activ | CYP2C19 inhib | CYP2C9 act
O=C(O)CCC(=O)Nc1ccc(C(=O)OC2CCCCC2)cc1 | 1.2 | 13 | 0.8 | 15 | 0.9
CN(Cc1cccs1)C(=O)CSc1nnnn1C | 1.1 | -12 | 0.7 | 28 | 1.1
COc1cccc(-c2nnc(NC(=O)c3ccc(S(=O)(=O)N4CC(C)OC(C)C4)cc3)o2)c1 (stereo unspecified) | 1.5 | -18 | 0.9 | 8 | 1.2
CCC(=O)Nc1ccc(Cl)c(NC(=O)C(C)C)c1 | 0.9 | 4 | 1 | -1 | 1
CCN1C(=O)c2ccccc2S(=O)c2ccc(C(=O)NCCCN3CCCC3=O)cc21 (stereo unspecified) | 1 | 14 | 1.1 | -14 | 0.9
COc1ccc(-c2cc(CNC(=O)CN3CCN(C)CC3)on2)cc1 | 1 | -11 | 1 | -3 | 1.1
CCNC(=S)N1CCN(C(c2ccccc2)c2ccccc2)CC1 | 1.7 | 91* | 0.6 | 40 | 0.1
COc1ccc(S(=O)(=O)NCc2cccs2)cc1 | 0.8 | -16 | 0.1 | 95* | 1.2
CN(C)S(=O)(=O)c1cccc(COC(=O)C2=COCCO2)c1 | 1.1 | 38 | 0.5 | 46 | 0.6
O=C(c1ccccn1)N(Cc1ccco1)C1(C(=O)NC2CCCCC2)CCCCC1 | 1.3 | 15 | 1 | 2 | 0.8
O=C(CSc1ccccc1)N1CCc2ccccc21 | 0.6 | 20 | 0.1 | 94* | 0.8
CCOC(=O)C1CCCN(C(=O)Cc2c(C(=O)O)[nH]c3ccccc23)C1 (stereo unspecified) | 1 | 7 | 1 | -4 | 0.9
O=C(c1cccc(Cl)c1)N1CCN(c2ccccn2)CC1 | 1.1 | 79* | 0.1 | 90* | 0.2
CC(=O)C1=C(C)NC(SCSc2ccccc2)=C(C#N)C1c1cccnc1 (stereo unspecified) | 1.1 | 66* | 0.2 | 83* | 0.3
CCCN=Cc1sc2ccc(OCC)cc2c1O | 0.9 | -52 | 0.3 | 69* | 1.5
CN(C)c1nc(OCCNC(=O)COc2ccc(Cl)cc2Cl)nc(N2CCOCC2)n1 | 1.8 | 82* | 0.5 | 50 | 0.2
CCCCN1C(=O)C(O)(CC(=O)c2ccco2)c2cc(Br)ccc21 (stereo unspecified) | 1.1 | 39 | 0.3 | 67* | 0.6
O=c1c2c3c(sc2n(CCN2CCOCC2)c(=O)n1Cc1ccco1)CCCCC3 | 1.5 | 77* | 0.5 | 51* | 0.2
Cc1ccc2nc(NC(=O)C3CCCN(S(=O)(=O)c4cccnc4)C3)sc2c1 (stereo unspecified) | 1 | 13 | 1.1 | -14 | 0.9
CCOc1ccccc1N(CC(=O)NCC1CCCO1)C(=O)CCC(=O)Nc1ccccn1 (stereo unspecified) | 1.2 | 21 | 0.7 | 34 | 0.8
CCCOc1ccc(N2C(=O)CC(N3CCC(O)(c4cccc(C(F)(F)F)c4)CC3)C2=O)cc1 (stereo unspecified) | 1.3 | 28 | 1.1 | -6 | 0.7
Cc1nc2ccc(S(=O)(=O)NCC(=O)N3CCOCC3)cc2s1 | 1 | 3 | 0.9 | 9 | 1
CC1CCN(S(=O)(=O)N2CCC(C(=O)NCc3cccs3)CC2)CC1 | 1.1 | 13 | 1 | 2 | 0.9
COc1ccc(-c2cc3nc(C)cc(N)n3n2)cc1 | 0.9 | 30 | 0.2 | 77* | 0.7
O=C(CNS(=O)(=O)c1cccs1)N1CCc2ccccc2C1 | 1 | -13 | 0.5 | 53* | 1.1
SMILES | PLAP act | CYP2C9 inhib | CYP2C19 activ | CYP2C19 inhib | CYP2C9 act
O=C(O)c1ccc2[nH]c3c(c2c1)CSCC3 | 1 | -6 | 1.1 | -14 | 1.1
CN(C)/C=N/C(=S)Nc1ccc(Br)cc1F | 1.1 | 23 | 0.4 | 59* | 0.8
O=C(CC1CC2CCC1C2)OCC(=O)c1c[nH]c2ccccc12 (stereo unspecified) | 0.9 | -18 | 0.3 | 70* | 1.2
O=C1c2ccccc2S(=O)(=O)N1Cc1nc2ccccc2s1 | 0.9 | 40 | 0.1 | 86* | 0.6
O=C(NC1CCCCC1)C1CCN(S(=O)(=O)c2cccs2)CC1 | 1.1 | -22 | 1.1 | -10 | 1.2
Cc1ccc(S(=O)(=O)NC2=NCN(CCOC(=O)c3ccc([N+](=O)[O-])cc3)CN2)cc1 | 1 | -3 | 1.2 | -18 | 1
Cc1ccc(/C(O)=C2\C(=O)C(=O)N(CC(C)O)C2c2cccc(F)c2)cc1 (stereo unspecified) | 1.4 | -4 | 1.2 | -21 | 1
Cc1cccc(C)c1NC(=O)Cn1c(=O)n(CCC(=O)NCc2ccco2)c(=O)c2sccc21 | 0.9 | 44 | 1 | 4 | 0.6
CCCN1Cc2cccc(C(=O)Nc3ccc(CC)cc3)c2C1=O | 0.8 | 42 | 1 | 2 | 0.6
CC(C)NC(=O)C1CCN(C(=O)C(C(=O)c2ccccc2)n2cc(Cl)ccc2=O)CC1 (stereo unspecified) | 1 | 4 | 1 | 1 | 1
O=C(NCCN1CCCCCC1)C1CCC(CNS(=O)(=O)c2cccc3cccnc23)CC1 (stereo unspecified) | 1.4 | 2 | 0.6 | 45 | 1
Cc1nn(Cc2ccccc2Cl)c(C)c1C(=O)N1CCN(c2ccccc2)CC1 | 1.6 | 72* | 0.4 | 62* | 0.3
CC(=O)C1=C(O)C(=O)N(c2nnn(C)n2)C1c1cccs1 (stereo unspecified) | 1.1 | 5 | 1 | -3 | 1
O=C(CCC(=O)N(c1ccccc1)C(C(=O)NC1CCCC1)c1ccncc1)Nc1cccnc1 (stereo unspecified) | 1.2 | 46 | 0.3 | 70* | 0.5
Cc1cc(NC(=O)c2noc3c2CCc2ccccc2-3)no1 | 1 | -4 | 1 | 1 | 1
COc1cc2oc3ccccc3c2cc1N(CC(=O)N1CCCCC1)S(=O)(=O)c1ccc(C)cc1 | 1.1 | 38 | 1 | 1 | 0.6
Cc1ccccc1-n1nnnc1SCC(=O)Nc1ccc(S(=O)(=O)N2CCCC2)cc1 | 1 | -2 | 1.2 | -18 | 1
CC(C)C12CN3CC(C(C)C)(CN(C1)C3c1ccccc1O)C2=O (stereo unspecified) | 1.1 | 90* | 0.1 | 91* | 0.1
COc1ccccc1NC(=O)C(NC(=O)OC(C)(C)C)C(C)OCc1ccccc1 (stereo unspecified) | 1.4 | 23 | 0.8 | 22 | 0.8
CN(C(=O)c1cnc2n(c1=O)CCS2)C1CCCCC1 | 1.1 | 16 | 1 | 5 | 0.8
Cc1cc(Oc2ccccc2)nc(-c2ccccc2O)n1 | 0.8 | 1 | 1 | -1 | 1
CCc1ccc(C(=O)CCC2CCCCC2=O)cc1 (stereo unspecified) | 0.9 | 10 | 0.6 | 40 | 0.9
CCOC(=O)CN1NC2(CCCCC2)NC1=S | 0.9 | 18 | 0.8 | 18 | 0.8
COc1ccccc1NC(=O)NCc1ccc2c(c1)OCO2 | 0.9 | -6 | 0.5 | 54* | 1.1
CCCCNc1ncnc2c1cnn2-c1ccc(Cl)cc1 | 1.2 | 70* | 0.7 | 28 | 0.3
Cc1ccc2c(c1)N(CC(=O)NCc1cccs1)C(=O)CO2 | 0.9 | -18 | 0.3 | 68* | 1.2
CNC(=S)N/N=C(\C)c1ccc(-n2ccnc2)cc1 | 0.8 | 100* | 0 | 99* | 0
O=S(=O)(c1ccccc1C(F)(F)F)N1CCC(n2cnc3ccccc32)CC1 | 1.6 | 71* | 0.1 | 88* | 0.3
CCOC(=O)C1=NN(c2ccccc2)C2(S1)SC(C(C)=O)=C(C)N2c1ccccc1 (stereo unspecified) | 0.8 | 44 | 1.2 | -20 | 0.6
